For 20 compounds, Potency results are on record in PubChem BioAssay (NCATS).

Molecules are shown by their SMILES. Inconclusive results are not listed. The source made the active and inactive calls. Calls come from the whole dose curve; as a rule, active = well fitted inhibition curve with a large enough effect; inconclusive = small, poorly fitted or top-dose-only effect; inactive = flat fitted curve, though single readings scatter.

Holding throughout (assay): qHTS profiling for inhibitors of Plasmodium falciparum proliferation (AID 504749); note: nearly all actives have a fitted effect of over 60% in size
Common to all, as to conditions: P. falciparum in erythrocytes, SYBR Green DNA, 72 h; series mostly up to 28.7 µM
Background: qHTS replaces the single test concentration by a dilution series.

The test system of one experiment is CP335. The method in brief:
(§1)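 Fluorescence of SYBR Green-bound parasite DNA, read at 485/535 nm, served as the growth measure. Infected erythrocytes were cultured with compound 72 h; artemisinin (0.29 uM) and DMSO wells defined the normalization range.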

Another experiment concerns DFO2036. The method in brief: as §1
In a further experiment the test system is DIV14. The method in brief:
as §1

The subject of the next experiment is DIV17. The method in brief:
as §1

A further experiment has as its system DIV30. The method in brief: as §1
The test system of another experiment is Dd2. The method in brief:
as §1

Another experiment concerns ECU. The method in brief:
as §1

The test system of the next experiment is FAB9. The method, boiled down: as §1
The test system of another experiment is GB4. The method in brief: as §1
The next experiment relates to HB3. The method in brief:
as §1
Potency is the fitted concentration of half-maximal effect.

In the case of `Cc1ncc(C[n+]2csc(CCOP(=O)(O)OP(=O)(O)O)c2C)c(N)n1`, the Potency entry in the experiment with CP335, in the experiment with DFO2036, in the experiment with DIV14, in the experiment on DIV17, with DIV30 and in the experiment on Dd2 was “inactive” each time. Moreover, the Potency result in the experiment with ECU, in the experiment on FAB9, with GB4 and in the experiment on HB3 was “inactive” each time.
Consider `CN1c2c(nc(N)[nH]c2=O)NCC1CNc1ccc(C(=O)NC(CCC(=O)O)C(=O)O)cc1` (stereo not given), for which the Potency result in the experiment with CP335, with DFO2036, in the experiment on DIV14, with DIV17, with DIV30 and in the experiment with Dd2 was “inactive” throughout. Besides, the Potency entry in the experiment with ECU, with FAB9, in the experiment on GB4 and in the experiment with HB3 was “inactive” each time.
With `CCCCCCCCCCCCOCCCN`, the Potency result in the experiment with CP335, in the experiment on DFO2036, with DIV14, in the experiment on DIV17, in the experiment with DIV30 and with Dd2 was “inactive” throughout. For the same compound, the Potency result in the experiment on ECU, in the experiment on FAB9, with GB4 and in the experiment on HB3 was “inactive” throughout.
As to `COc1cc(NCCCC(C)N)c2ncccc2c1` (stereo not given), the Potency is 6.75 µM (active) in the experiment on CP335; 11.2 µM (active) with DFO2036; 2.13 µM (active) with DIV14; 1.35 µM (active) in the experiment with DIV17; 4.78 µM (active) in the experiment on DIV30; 2 µM (active) in the experiment on Dd2. The Potency in the experiment with ECU was 2.82 µM (active); in the experiment with FAB9 it was 4.47 µM (active); in the experiment with GB4 it was 2.13 µM (active); in the experiment with HB3 it was 3.55 µM (active).
Turning to `Cc1nc(NS(=O)(=O)c2ccc(N)cc2)nc(C)c1Br`, the Potency result in the experiment with CP335, in the experiment on DFO2036, in the experiment with DIV14, in the experiment with DIV17, with DIV30 and with Dd2 was “inactive” throughout. Moreover, the Potency entry in the experiment with ECU, with FAB9, in the experiment on GB4 and in the experiment with HB3 was “inactive” throughout.
`FC(F)(F)C(F)(F)C(F)(F)C(F)(F)C(F)(F)C(F)(F)F`: the Potency result with CP335, in the experiment with DFO2036, with DIV14, with DIV17, with DIV30 and in the experiment with Dd2 was “inactive” throughout. The Potency entry in the experiment with ECU, with FAB9, in the experiment with GB4 and with HB3 was “inactive” each time.
In the case of `CC(=O)Oc1cc(C(F)(F)F)ccc1C(=O)O`, the Potency result in the experiment with CP335, with DFO2036, with DIV14, in the experiment on DIV17, in the experiment with DIV30 and with Dd2 was “inactive” throughout. Also, the Potency entry with ECU, in the experiment on FAB9, in the experiment with GB4 and in the experiment with HB3 was “inactive” throughout.
In the case of `O=C(O)C1=C(CSc2nnnn2CS(=O)(=O)O)CS[C@@H]2[C@H](NC(=O)[C@H](O)c3ccccc3)C(=O)N12`, the Potency entry in the experiment on CP335, in the experiment with DFO2036, with DIV14, in the experiment with DIV17, with DIV30 and in the experiment with Dd2 was “inactive” throughout. The Potency result in the experiment on ECU, with FAB9, in the experiment on GB4 and with HB3 was “inactive” throughout.
With `S=C1SCN(Cc2ccccc2)CN1Cc1ccccc1`, the Potency entry in the experiment on CP335, with DFO2036, in the experiment with DIV14, in the experiment on DIV17, with DIV30 and with Dd2 was “inactive” in each case. The Potency result with ECU, in the experiment on FAB9, with GB4 and with HB3 was “inactive” in each case.
Consider `O=C1c2ccccc2C(=O)C1c1ccc(F)cc1`, for which the Potency result in the experiment on CP335, in the experiment with DFO2036, with DIV14, with DIV17, in the experiment on DIV30 and with Dd2 was “inactive” in each case. Besides, the Potency result in the experiment with ECU, with FAB9, with GB4 and with HB3 was “inactive” throughout.
Turning to `C[C@H](O)CN(C)C`, the Potency result in the experiment with CP335, with DFO2036, with DIV14, with DIV17, in the experiment on DIV30 and in the experiment with Dd2 was “inactive” each time. For the same compound, the Potency result in the experiment on ECU, in the experiment with FAB9, in the experiment on GB4 and with HB3 was “inactive” throughout.
Regarding `CCN(CC)C(=O)c1cccnc1`, the Potency result in the experiment with CP335, in the experiment with DFO2036, with DIV14, in the experiment with DIV17, in the experiment with DIV30 and in the experiment on Dd2 was “inactive” in each case. The Potency entry with ECU, in the experiment on FAB9, in the experiment on GB4 and in the experiment with HB3 was “inactive” throughout.
As for `CN(C)C=Nc1c(I)cc(I)c(CCC(=O)O)c1I`, the Potency result in the experiment with CP335, in the experiment on DFO2036, in the experiment on DIV14, with DIV17, in the experiment with DIV30 and in the experiment on Dd2 was “inactive” in each case. Besides, the Potency entry in the experiment with ECU, in the experiment with FAB9, with GB4 and in the experiment on HB3 was “inactive” each time.
With `OCCCNc1ccccc1`, the Potency entry with CP335, in the experiment with DFO2036, in the experiment on DIV14, with DIV17, in the experiment with DIV30 and in the experiment with Dd2 was “inactive” each time. For the same compound, the Potency entry with ECU, in the experiment with FAB9, in the experiment with GB4 and with HB3 was “inactive” throughout.
Consider `CNC(=O)C[C@@H](N)C(=O)N[C@@H](C(=O)N[C@@H]1C(=O)N2[C@@H]1SC(C)(C)[C@@H]2C(=O)O)c1ccc(O)cc1`, for which the Potency result in the experiment on CP335, with DFO2036, in the experiment on DIV14, with DIV17, in the experiment with DIV30 and in the experiment on Dd2 was “inactive” in each case. The Potency result in the experiment on ECU, in the experiment with FAB9, in the experiment on GB4 and in the experiment on HB3 was “inactive” throughout.
Regarding `CCN(CC)C(=S)S`, the Potency entry in the experiment on CP335, with DFO2036, with DIV14, in the experiment on DIV17, in the experiment with DIV30 and in the experiment on Dd2 was “inactive” throughout. In addition, the Potency result with ECU, with FAB9, in the experiment with GB4 and in the experiment with HB3 was “inactive” in each case.
Turning to `Cc1ncc(COP(=O)(O)O)c(CN)c1O`, the Potency result in the experiment with CP335, in the experiment with DFO2036, in the experiment on DIV14, in the experiment with DIV17, in the experiment with DIV30 and in the experiment on Dd2 was “inactive” each time. Further, the Potency entry in the experiment on ECU, in the experiment with FAB9, in the experiment on GB4 and with HB3 was “inactive” each time.
`COc1ccc(/C=C/C(=O)O)cc1`: the Potency result in the experiment with CP335, in the experiment on DFO2036, in the experiment on DIV14, in the experiment with DIV17, with DIV30 and in the experiment with Dd2 was “inactive” throughout. The Potency entry in the experiment with ECU, in the experiment with FAB9, with GB4 and in the experiment with HB3 was “inactive” in each case.
As for `CCCCC[C@H](O)/C=C/[C@H]1[C@H](O)CC(=O)[C@@H]1C/C=C\CCCC(=O)O`, the Potency entry in the experiment on CP335, in the experiment with DFO2036, in the experiment with DIV14, in the experiment with DIV17, with DIV30 and in the experiment with Dd2 was “inactive” in each case. Besides, the Potency result with ECU, in the experiment on FAB9, with GB4 and with HB3 was “inactive” each time.
As for `CC(C)c1ncc([N+](=O)[O-])n1C`, the Potency result in the experiment with CP335, in the experiment with DFO2036, in the experiment on DIV14, in the experiment on DIV17, with DIV30 and in the experiment with Dd2 was “inactive” each time. Moreover, the Potency result in the experiment on ECU, with FAB9, with GB4 and in the experiment with HB3 was “inactive” in each case.
